# A number with no mark means an inactive call. Inconclusive results are not listed. Entries that show only a call come without a potency. The source made the active and inactive calls. Unless noted, calls come from the whole dose curve; as a rule, active = well fitted curve in the direction sought with a large enough effect in the repeat runs; inconclusive = weak or mixed curves; inactive = no such curve, though single readings can be large; an effect the other way counts as inactive or inconclusive.
# How the values were obtained:
# [1] = qHTS assay to identify small molecule antagonists of the TGF-beta/Smad signaling pathway - cell viability counter screen (AID 1346824); note: nearly all actives have a fitted effect of over 50% in size
# Summary of the method: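 Cytotoxicity counter-screen run in the same wells as the beta-lactamase Smad reporter read: CellTiter-Glo luminescence after 30 min at room temperature. HEK 293T SBE-bla cells had 5 hr compound exposure at 37 C with TGF-beta1 (0.25 ng/mL stock).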
# [2] = qHTS assay to identify small molecule agonists of the TGF-beta/Smad signaling pathway - cell viability counter screen (AID 1346829); note: nearly all actives have a fitted effect of over 45% in size; note: potency is the fitted concentration of half-maximal effect
# Summary of the method: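 SBE-bla HEK 293T cells plated overnight, compound exposure 5 hr at 37 C. Viability read in the same wells by CellTiter-Glo luminescence after 30 min at room temperature, following the beta-lactamase read.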
# [3] = qHTS assay to identify small molecule agonists of the TGF-beta/Smad signaling pathway (AID 1346859; active = well fitted activation curve with a large enough effect in the signal ratio in the repeat runs, not every such curve was filed as active; the % refers to the signal ratio; note: series mostly up to about 77 µM)
# Summary of the method: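 Read-out: fluorescence at 460 and 530 nm (405 nm excitation) after a 2 hr room-temperature incubation with beta-lactamase FRET substrate. SBE-bla HEK 293T cells had been treated with test compounds for 5 hr at 37 C.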
# [4] = target: Thyrotropin-releasing hormone receptor (Homo sapiens) (UniProt P34981); assay: qHTS assay to identify small molecule antagonists of the thyrotropin-releasing hormone receptor (TRHR) signaling pathway (AID 1346877; active = well fitted inhibition curve with a large enough effect in the repeat runs, not every such curve was filed as active; note: series mostly up to about 51 µM)
# Thyrotropin-releasing hormone receptor (Homo sapiens), sequence (P34981 whole entry, looked up): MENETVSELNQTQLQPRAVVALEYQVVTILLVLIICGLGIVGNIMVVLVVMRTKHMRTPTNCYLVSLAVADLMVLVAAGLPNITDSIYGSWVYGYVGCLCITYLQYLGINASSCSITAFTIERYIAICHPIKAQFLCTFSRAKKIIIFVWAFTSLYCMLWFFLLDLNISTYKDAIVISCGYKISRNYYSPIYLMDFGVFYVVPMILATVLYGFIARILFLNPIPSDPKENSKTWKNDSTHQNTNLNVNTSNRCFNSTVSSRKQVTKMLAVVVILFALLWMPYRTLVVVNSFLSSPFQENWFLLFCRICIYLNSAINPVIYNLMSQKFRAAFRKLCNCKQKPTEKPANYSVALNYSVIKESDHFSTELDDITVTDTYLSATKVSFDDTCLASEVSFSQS
# Summary of the method: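 Antagonism is measured as suppression of the calcium response to 1 nM TRH in TRHR-HEK293 cells that have been dye-loaded for 2 h at 37 °C after overnight plating. Each compound is tested at 15 concentrations in triplicate.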
# [5] = target: Thyrotropin-releasing hormone receptor (Homo sapiens) (UniProt P34981); assay: qHTS assay to identify small molecule agonists of the thyrotropin-releasing hormone receptor (TRHR) signaling pathway (AID 1346891; calls by dose curve;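 note: HEK293 cells expressing TRHR with calcium dye readout; series mostly up to about 58 µM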)
# Summary of the method: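 HEK293/TRHR cells, 1500 per well, 18 h 37 °C; Ca dye 2 h 37 °C; pin-tool compound addition (agonist mode); kinetic fluorescence 3 min, 1 s reads; 15 concentrations, triplicate.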
# [6] = Human pregnane X receptor (PXR) small molecule agonists, qHTS cell viability counter screen (AID 1346977); note: nearly all actives have a fitted effect of over 50% in size; note: potency is the fitted concentration of half-maximal effect
# Summary of the method: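 Fluorescence read-out (CellTiter-Fluor) of viability in PXR-Luc HepG2 cells, multiplexed with the luciferase agonist read. Compounds in DMSO added after 5hr plating; 24hr total exposure at 37C, 5% CO2.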
# [7] = Caspase-3/7 induction in HepG2 cells by small molecules, qHTS assay (AID 1346978); note: nearly all actives have a fitted effect of over 15% in size
# Summary of the method: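 Caspase-3/7 induction was measured by Caspase-Glo 3/7 luminescence (30 min, room temperature) after a 17 hr compound exposure of wild-type HepG2 cells seeded at 2,000 per well and pre-incubated 5 hr.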
# [8] = Caspase-3/7 induction in CHO-K1 cells by small molecules, qHTS cell viability counter screen (AID 1346979); note: nearly all actives have a fitted effect of over 35% in size; note: potency is the fitted concentration of half-maximal effect
# Summary of the method: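 CHO-K1 wt, 1,500 cells/well; 5hr pre-incubation 37C/5% CO2; compound pin transfer (DMSO); 16hr exposure; CellTiter-Fluor added, 1hr, fluorescence read.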
# [9] = Caspase-3/7 induction in CHO-K1 cells by small molecules, qHTS assay (AID 1346980); note: nearly all actives have a fitted effect of over 15% in size
# Summary of the method: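 Luminescent Caspase-Glo 3/7 read (30min, room temperature) quantified apoptosis induction. Cells were wild-type CHO-K1, treated with compound for 17hr at 37 C and 5% CO2.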
# [10] = qHTS assay to identify small molecule antagonists of the progesterone receptor (PR) signaling pathway - cell viability counter screen (AID 1346798); note: nearly all actives have a fitted effect of over 50% in size; note: potency is the fitted concentration of half-maximal effect
# Summary of the method: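 Luminescence readout (CellTiter-Glo, 30 min, RT) of viability in PR-UAS-bla HEK293T cells exposed to compound and R5020 agonist for 16 hr at 37C, 5% CO2; run in the same wells as the beta-lactamase reporter read.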
# [11] = Caspase-3/7 induction in HepG2 cells by small molecules, qHTS cell viability counter screen (AID 1346981); note: nearly all actives have a fitted effect of over 30% in size; note: potency is the fitted concentration of half-maximal effect
# Summary of the method: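 Cell viability is measured as a cytotoxicity counter screen alongside the Caspase-Glo 3/7 readout in identical wells. Wild-type HepG2 cells are treated with test compounds for 16 hr at 37 C before CellTiter-Fluor addition and a 1-hr incubation.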
# [12] = target: Nuclear receptor subfamily 1 group I member 2 (Homo sapiens) (UniProt O75469); assay: Human pregnane X receptor (PXR) small molecule agonists, qHTS assay (AID 1346982); note: nearly all actives have a fitted effect of over 35% in size; note: potency is the fitted concentration of half-maximal effect
# Nuclear receptor subfamily 1 group I member 2 (Homo sapiens), sequence (O75469 whole entry, looked up): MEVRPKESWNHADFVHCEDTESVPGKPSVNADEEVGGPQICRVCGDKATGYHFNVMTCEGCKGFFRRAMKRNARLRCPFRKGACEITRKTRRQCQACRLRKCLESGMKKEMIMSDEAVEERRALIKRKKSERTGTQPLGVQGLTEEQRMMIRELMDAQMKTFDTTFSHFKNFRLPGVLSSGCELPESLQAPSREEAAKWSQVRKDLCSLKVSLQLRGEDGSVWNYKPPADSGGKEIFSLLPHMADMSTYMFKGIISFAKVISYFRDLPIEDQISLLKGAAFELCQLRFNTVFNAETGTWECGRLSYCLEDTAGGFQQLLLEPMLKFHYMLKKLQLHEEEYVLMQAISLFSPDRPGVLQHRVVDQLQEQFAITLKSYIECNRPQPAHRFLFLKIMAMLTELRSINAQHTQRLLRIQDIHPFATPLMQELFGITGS
# Summary of the method: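 Cells: HepG2 stably carrying PXR-Luc. Medium held 5% charcoal-stripped FBS. Compounds in DMSO added after 5 hr plating, incubated 24 hr, then luminescence quantified with ONE-Glo.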
# [13] = target: Progesterone receptor (Homo sapiens) (UniProt P06401); assay: qHTS assay to identify small molecule agonists of the progesterone receptor (PR) signaling pathway (AID 1346784; calls by dose curve; note: nearly all actives have a fitted effect of over 30% in size)
# Progesterone receptor (Homo sapiens), sequence (P06401 whole entry, looked up): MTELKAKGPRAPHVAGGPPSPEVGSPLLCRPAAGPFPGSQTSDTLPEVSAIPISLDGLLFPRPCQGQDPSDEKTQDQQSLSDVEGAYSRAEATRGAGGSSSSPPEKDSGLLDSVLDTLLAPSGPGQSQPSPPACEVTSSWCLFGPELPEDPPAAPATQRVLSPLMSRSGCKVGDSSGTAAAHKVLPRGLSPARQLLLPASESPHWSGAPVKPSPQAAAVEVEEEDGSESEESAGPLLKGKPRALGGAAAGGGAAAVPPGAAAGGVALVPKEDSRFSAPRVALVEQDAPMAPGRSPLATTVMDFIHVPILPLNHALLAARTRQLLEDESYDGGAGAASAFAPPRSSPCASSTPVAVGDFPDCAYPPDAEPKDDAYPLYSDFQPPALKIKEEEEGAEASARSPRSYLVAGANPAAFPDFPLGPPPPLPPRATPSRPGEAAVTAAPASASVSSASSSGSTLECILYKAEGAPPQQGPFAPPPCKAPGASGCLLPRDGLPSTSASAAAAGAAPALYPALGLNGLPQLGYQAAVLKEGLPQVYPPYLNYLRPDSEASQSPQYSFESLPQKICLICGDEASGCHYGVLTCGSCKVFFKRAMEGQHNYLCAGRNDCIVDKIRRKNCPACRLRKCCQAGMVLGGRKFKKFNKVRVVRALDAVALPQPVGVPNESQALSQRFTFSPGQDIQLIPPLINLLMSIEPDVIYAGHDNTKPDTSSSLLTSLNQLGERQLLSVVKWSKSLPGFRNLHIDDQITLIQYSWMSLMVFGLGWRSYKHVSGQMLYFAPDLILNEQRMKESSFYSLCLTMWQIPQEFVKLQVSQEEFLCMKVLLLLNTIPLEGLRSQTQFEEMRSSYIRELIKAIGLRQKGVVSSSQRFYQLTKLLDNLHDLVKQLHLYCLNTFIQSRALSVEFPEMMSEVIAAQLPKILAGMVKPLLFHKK
# Summary of the method: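 HEK 293T PR-UAS-bla reporter cells, 2% charcoal-stripped FBS; 6 hr settle at 37C/5% CO2, compound (DMSO) 16 hr, LiveBLAzer B/G FRET substrate 2 hr RT, fluorescence intensity read.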
# [14] = qHTS assay to identify small molecule agonists of the estrogen receptor alpha (ER-alpha) signaling pathway in the presence of an antagonist - cell viability counter screen (AID 1259386);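 note: series mostly up to about 92 µM; cells exposed to compounds for 22 h at 37 °C before the viability read; nearly all actives have a fitted effect of over 30% in size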
# Summary of the method: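 Cytotoxicity was measured in parallel with the ERE-luciferase agonist screen, in the same wells. The cells were VM7Luc4E2, which endogenously express ER-alpha, and treatment was with compounds plus 10.0nM ICI-182,780 for 22hr.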
# [15] = qHTS assay to identify small molecule agonists of the progesterone receptor (PR) signaling pathway - cell viability counter screen (AID 1346799; calls by dose curve; note: nearly all actives have a fitted effect of over 45% in size)
# Summary of the method: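 HEK293T PR-UAS-bla, 3,000 cells/well, 2% charcoal-stripped FBS; 6 h settle, compound 16 h at 37C/5% CO2; LiveBLAzer 2 h RT, then CellTiter-Glo 30 min RT, luminescence read.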
# [16] = target: Progesterone receptor (Homo sapiens) (UniProt P06401); assay: qHTS assay to identify small molecule antagonists of the progesterone receptor (PR) signaling pathway (AID 1346795; active = well fitted inhibition curve with a large enough effect in the signal ratio in the repeat runs, not every such curve was filed as active; the % refers to the signal ratio; note: potency is the fitted concentration of half-maximal effect)
# Summary of the method: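 Beta-lactamase reporter, HEK293T PR-UAS-bla line; 2% charcoal-stripped FBS; 6 hr pre-incubation, 37C/5% CO2. Compound + R5020 1 nM final, 16 hr. LiveBLAzer B/G FRET substrate, 2 hr RT; fluorescence intensity read.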
# [17] = target: Nuclear receptor subfamily 1 group I member 2 (Rattus norvegicus) (UniProt Q9R1A7); assay: Rat pregnane X receptor (rPXR) activation by small molecules, qHTS assay (AID 1346983); conditions: rPXR luciferase reporter cells, One-Glo luminescence, 24 h; max activation: active compounds read high; note: nearly all actives have a fitted effect of over 20% in size
# Nuclear receptor subfamily 1 group I member 2 (Rattus norvegicus), sequence (Q9R1A7 whole entry, looked up): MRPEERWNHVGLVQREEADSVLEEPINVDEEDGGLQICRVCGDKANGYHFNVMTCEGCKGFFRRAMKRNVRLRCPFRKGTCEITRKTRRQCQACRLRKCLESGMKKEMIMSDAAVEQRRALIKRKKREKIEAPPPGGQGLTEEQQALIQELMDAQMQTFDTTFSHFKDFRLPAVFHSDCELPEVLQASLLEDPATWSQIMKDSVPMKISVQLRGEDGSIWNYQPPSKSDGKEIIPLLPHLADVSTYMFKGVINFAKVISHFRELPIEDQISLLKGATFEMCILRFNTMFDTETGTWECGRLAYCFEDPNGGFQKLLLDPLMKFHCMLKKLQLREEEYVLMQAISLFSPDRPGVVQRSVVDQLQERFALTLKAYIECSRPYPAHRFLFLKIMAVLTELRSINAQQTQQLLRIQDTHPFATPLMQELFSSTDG
# Summary of the method: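 Luminescent readout (One-Glo luciferase, 30 min room temperature) followed 24 hr compound treatment at 37 C of rPXR cells plated 2,000 per well and preincubated 5hr; qHTS format with compounds delivered in DMSO.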
# [18] = target: Nuclear receptor subfamily 1 group I member 2 (Homo sapiens) (UniProt O75469); assay: Human pregnane X receptor (PXR) activation by small molecules, qHTS assay (AID 1346985); note: nearly all actives have a fitted effect of over 40% in size
# Summary of the method: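 DPX-2 cells (HepG2 co-transfected with a PXR response element and a CYP3A4-promoter luciferase construct) were seeded at 2,000 per well, rested 5 hr at 37C, then exposed to DMSO-dissolved compounds for 24 hr. Activation was read as luciferase luminescence.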
SMILES,Potency [1],Potency [2],Potency [3],outcome [4],Potency [5],Potency [6],Potency [7],Potency [8],Potency [9],Potency [10],Potency [11],Potency [12],Potency [13],Potency [14],Potency [15],Potency [16],max activation [17] [%],Potency [18]
Cc1cc(O)ccc1O,inactive,inactive,inactive,inactive,inactive,inactive,inactive,31 µM (active),inactive,,,,,,,,,
CN1C(=O)N(c2ccccc2Br)Cc2cnc(Nc3ccc4c(c3)OCC(CO)O4)nc21 (centres undefined),,34.7 µM (active),inactive,inactive,,30.6 µM (active),,,,38.6 µM (active),15.4 µM (active),0.0154 µM (active),,,,,,
COc1ccccc1Oc1c(NS(=O)(=O)c2ccc(C(C)(C)C)cc2)nc(-c2ncccn2)nc1OCCO,inactive,inactive,inactive,inactive,inactive,,inactive,,inactive,inactive,,,inactive,,,,,
CCCCN(CCN(CCCC)C(=O)N1CCOCC1)C(=O)N1CCOCC1,inactive,inactive,,,inactive,,inactive,inactive,inactive,,inactive,,inactive,,,,,
OC(CCN1CCCC1)(c1ccccc1)C1CCCCC1 (centres undefined),,inactive,inactive,inactive,inactive,,inactive,inactive,inactive,inactive,inactive,,,inactive,inactive,,,
CC(C)COCC(CN(Cc1ccccc1)c1ccccc1)N1CCCC1 (centres undefined),,,,inactive,inactive,,,29.8 µM (active),,,29.8 µM (active),,,,,29.8 µM (active),,
COC(=O)CCS,inactive,inactive,inactive,,inactive,inactive,inactive,inactive,inactive,inactive,inactive,,inactive,,,,,
CCN(CC)CCNC(=O)COc1ccc(OC)cc1,inactive,inactive,inactive,inactive,,inactive,inactive,,inactive,inactive,inactive,inactive,,inactive,inactive,,6.52,inactive

# Reference: PubChem BioAssay (Tox21)
